Assay results taken from the supplement of paper PMC11001985.

These targets were tested with C#CCNC(=O)CCSSCCC(=O)NCCc1ccc(C=O)c(C=O)c1 (assay: lysine labeling ratio R10:1 (500 µM / 50 µM probe), SILAC-ABPP in living cells; higher = lower intrinsic lysine reactivity toward the probe, active = 2 or less). Conditions: HeLa; probe concentrations 500 vs 50 µM.
Summary of the method: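 Living SILAC light and heavy HeLa cells in PBS at room temperature were treated with an alkyne-tagged, disulfide-linked lysine probe at 50 µM or 500 µM, with forward and reverse label swaps. The mixed lysates were clicked to biotin-azide, digested with trypsin, captured on neutravidin, released with DTT, alkylated and run by LC-MS/MS on a TIMS-TOF Pro. R for each lysine is the filtered median high-probe/low-probe MS1 peptide ratio, taken again as the median over forward and reverse replicates. Any value above 20 is set to 20.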

Sequence of UniProt P35579 (P35579 whole entry): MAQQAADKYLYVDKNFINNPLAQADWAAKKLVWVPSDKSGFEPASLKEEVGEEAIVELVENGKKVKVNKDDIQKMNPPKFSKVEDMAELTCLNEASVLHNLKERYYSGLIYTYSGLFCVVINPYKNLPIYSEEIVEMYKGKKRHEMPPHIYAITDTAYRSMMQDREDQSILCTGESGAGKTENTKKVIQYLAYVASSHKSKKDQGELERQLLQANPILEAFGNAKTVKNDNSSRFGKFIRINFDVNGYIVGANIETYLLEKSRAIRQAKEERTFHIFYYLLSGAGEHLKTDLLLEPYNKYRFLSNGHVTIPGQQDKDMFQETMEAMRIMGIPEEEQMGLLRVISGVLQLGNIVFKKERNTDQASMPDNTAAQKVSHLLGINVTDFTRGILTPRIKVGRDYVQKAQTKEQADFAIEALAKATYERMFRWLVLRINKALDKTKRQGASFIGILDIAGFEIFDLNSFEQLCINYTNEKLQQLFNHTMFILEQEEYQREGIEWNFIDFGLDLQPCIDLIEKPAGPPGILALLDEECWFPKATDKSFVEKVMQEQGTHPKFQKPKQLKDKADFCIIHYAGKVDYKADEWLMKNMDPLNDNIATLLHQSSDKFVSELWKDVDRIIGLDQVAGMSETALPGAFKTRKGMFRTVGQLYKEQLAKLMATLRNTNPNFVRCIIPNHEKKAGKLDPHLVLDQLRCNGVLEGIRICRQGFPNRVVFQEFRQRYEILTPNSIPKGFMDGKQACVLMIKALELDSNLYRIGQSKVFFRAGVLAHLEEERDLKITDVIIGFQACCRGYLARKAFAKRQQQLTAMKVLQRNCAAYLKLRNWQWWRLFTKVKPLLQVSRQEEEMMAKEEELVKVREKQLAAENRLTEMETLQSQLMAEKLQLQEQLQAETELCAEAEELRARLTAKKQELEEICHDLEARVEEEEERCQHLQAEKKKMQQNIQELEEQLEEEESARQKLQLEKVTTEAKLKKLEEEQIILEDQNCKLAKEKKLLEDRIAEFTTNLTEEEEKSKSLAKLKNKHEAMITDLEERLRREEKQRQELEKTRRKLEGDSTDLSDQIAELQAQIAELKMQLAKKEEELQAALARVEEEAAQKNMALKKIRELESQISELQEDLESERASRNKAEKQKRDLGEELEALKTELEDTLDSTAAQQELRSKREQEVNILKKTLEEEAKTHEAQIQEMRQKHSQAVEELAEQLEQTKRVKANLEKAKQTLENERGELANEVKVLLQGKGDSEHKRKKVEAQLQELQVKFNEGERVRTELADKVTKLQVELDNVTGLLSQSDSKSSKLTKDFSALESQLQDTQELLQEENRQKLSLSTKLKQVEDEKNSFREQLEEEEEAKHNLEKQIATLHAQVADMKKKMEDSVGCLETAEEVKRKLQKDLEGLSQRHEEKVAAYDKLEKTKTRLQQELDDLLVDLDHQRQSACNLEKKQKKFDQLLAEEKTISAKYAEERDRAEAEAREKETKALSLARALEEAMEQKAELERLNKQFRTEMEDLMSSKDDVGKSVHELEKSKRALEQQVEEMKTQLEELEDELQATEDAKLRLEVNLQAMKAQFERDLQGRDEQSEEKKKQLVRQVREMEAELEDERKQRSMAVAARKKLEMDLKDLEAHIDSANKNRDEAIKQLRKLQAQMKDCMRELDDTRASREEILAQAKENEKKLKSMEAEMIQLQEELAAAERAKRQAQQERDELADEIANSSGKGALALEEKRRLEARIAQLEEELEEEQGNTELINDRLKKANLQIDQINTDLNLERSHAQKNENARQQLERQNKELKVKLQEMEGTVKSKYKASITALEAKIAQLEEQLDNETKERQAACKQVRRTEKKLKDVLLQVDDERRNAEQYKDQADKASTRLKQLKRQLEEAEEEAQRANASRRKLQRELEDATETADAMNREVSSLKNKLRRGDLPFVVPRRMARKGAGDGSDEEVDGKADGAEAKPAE
Sequence of UniProt P19022 (P19022 whole entry): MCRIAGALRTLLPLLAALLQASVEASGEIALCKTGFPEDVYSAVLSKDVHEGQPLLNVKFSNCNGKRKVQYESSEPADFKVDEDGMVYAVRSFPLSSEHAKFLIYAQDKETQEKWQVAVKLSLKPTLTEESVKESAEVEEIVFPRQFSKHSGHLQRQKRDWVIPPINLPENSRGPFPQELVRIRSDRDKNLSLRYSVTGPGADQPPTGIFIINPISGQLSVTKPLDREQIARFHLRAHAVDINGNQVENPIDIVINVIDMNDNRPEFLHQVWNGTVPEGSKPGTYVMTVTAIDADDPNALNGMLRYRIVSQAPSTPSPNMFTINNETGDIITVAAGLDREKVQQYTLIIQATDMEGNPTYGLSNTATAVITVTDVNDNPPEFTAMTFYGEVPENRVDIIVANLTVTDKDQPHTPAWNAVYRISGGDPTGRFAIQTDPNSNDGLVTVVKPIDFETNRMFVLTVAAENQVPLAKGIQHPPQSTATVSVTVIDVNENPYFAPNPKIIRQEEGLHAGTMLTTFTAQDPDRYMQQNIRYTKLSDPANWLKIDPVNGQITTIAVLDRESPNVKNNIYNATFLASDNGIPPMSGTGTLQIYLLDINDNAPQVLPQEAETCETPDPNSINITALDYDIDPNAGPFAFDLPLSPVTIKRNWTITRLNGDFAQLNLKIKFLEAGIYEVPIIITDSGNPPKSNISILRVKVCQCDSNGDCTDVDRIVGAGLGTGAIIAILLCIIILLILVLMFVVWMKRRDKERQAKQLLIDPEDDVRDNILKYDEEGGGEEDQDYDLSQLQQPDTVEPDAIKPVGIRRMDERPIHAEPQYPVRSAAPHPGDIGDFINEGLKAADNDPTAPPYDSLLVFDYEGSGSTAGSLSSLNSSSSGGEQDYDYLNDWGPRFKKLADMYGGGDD
Sequence of UniProt P52803 (P52803 whole entry): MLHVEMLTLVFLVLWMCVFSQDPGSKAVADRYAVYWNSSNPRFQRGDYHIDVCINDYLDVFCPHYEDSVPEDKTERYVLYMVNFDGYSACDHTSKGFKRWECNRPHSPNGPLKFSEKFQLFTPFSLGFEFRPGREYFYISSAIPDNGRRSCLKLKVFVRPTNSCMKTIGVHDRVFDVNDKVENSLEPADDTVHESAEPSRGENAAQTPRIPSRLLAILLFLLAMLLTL
Sequence of UniProt Q9NX63 (Q9NX63 whole entry): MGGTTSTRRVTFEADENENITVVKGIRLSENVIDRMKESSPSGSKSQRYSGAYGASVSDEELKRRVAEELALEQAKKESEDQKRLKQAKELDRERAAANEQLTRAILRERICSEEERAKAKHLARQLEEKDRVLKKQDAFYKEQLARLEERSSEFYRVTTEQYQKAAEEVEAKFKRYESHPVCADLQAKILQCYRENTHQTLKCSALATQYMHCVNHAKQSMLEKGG
Sequence of UniProt P63218 (P63218 whole entry): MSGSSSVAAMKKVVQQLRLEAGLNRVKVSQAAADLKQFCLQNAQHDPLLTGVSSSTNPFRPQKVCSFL
Sequence of UniProt P22234 (P22234 whole entry): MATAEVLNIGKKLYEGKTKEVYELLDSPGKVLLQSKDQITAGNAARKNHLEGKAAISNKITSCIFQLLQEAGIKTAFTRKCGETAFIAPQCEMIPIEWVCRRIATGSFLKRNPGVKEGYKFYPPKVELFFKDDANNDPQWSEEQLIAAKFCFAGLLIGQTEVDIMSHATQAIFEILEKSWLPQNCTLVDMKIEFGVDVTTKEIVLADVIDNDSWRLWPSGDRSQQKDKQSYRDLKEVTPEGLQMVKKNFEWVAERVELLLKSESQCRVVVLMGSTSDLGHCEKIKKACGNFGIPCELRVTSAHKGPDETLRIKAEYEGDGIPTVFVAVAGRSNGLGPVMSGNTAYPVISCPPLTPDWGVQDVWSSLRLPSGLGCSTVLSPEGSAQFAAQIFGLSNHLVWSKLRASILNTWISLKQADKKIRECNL
Sequence of UniProt O95573 (O95573 whole entry): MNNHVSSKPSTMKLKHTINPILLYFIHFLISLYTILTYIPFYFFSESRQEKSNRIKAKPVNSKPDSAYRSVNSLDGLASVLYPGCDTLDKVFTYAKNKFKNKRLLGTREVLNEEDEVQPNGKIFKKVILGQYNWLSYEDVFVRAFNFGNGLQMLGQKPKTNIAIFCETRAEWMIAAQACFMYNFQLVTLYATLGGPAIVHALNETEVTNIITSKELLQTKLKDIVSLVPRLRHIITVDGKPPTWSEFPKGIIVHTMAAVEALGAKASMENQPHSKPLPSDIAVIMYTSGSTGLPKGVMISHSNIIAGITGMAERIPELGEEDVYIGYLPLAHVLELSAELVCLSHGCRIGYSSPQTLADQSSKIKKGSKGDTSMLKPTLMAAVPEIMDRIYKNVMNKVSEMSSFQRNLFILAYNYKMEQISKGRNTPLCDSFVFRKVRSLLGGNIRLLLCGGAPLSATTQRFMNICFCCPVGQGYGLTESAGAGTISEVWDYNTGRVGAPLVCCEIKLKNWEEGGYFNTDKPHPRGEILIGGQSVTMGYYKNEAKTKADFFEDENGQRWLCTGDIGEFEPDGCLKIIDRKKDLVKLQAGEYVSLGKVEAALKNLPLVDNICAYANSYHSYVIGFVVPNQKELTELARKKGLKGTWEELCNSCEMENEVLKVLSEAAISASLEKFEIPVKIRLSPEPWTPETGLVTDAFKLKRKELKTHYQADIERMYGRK
Sequence of UniProt P10599 (P10599 whole entry): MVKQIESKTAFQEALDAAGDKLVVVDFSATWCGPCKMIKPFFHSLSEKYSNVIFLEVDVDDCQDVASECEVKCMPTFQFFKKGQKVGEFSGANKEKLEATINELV
Sequence of UniProt Q9NR28 (Q9NR28 whole entry): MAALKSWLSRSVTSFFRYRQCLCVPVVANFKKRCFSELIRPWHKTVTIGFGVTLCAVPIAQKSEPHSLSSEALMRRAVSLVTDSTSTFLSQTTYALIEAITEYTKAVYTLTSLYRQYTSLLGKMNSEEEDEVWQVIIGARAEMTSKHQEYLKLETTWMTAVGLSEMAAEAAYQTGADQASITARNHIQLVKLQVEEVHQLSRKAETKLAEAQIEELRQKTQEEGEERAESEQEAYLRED

Lysine labeling ratio R10:1, active:
ILF3 (lysine site: K214) (UniProt Q12906) 1.16
RDX (lysine site: K363) (UniProt P35241) 1.44
CHCHD3 (lysine site: K63) (UniProt Q9NX63) 1.33
DIABLO (lysine site: K219) (UniProt Q9NR28) 1.92
MYH9 (lysine site: K1392) (UniProt P35579) 1.15
NOTCH2 (lysine site: K693) (UniProt Q04721) 1.5
SCARB1 (lysine site: K288) (UniProt Q8WTV0) 0.704
MYH9 (lysine site: K1387) (UniProt P35579) 1.88
GBE1 (lysine site: K554) (UniProt Q04446) 0.937
UniProt P21589 (lysine site: K326) 1.17
MAP4 (lysine site: K946) (UniProt P27816) 1.95
LRP8 (lysine site: K420) (UniProt Q14114) 0.962
MYH9 (lysine site: K1338) (UniProt P35579) 1.98

Lysine labeling ratio R10:1, inactive:
IMPDH2 (lysine site: K134) (UniProt P12268) 2.5
LAMC1 (lysine site: K1584) (UniProt P11047) 3.72
PTPRS (lysine site: K897) (UniProt Q13332) 2.19
PAICS (lysine site: K110) (UniProt P22234) 3.11
UniProt Q16790 (lysine site: K133) 8.23
UniProt P62701 (lysine site: K233) 4.48
PABPC1 (lysine site: K512) (UniProt P11940) 3.06
UniProt Q15149 (lysine site: K1908) 3.91
CCT2 (lysine site: K82) (UniProt P78371) 2.91
UniProt P09758 (lysine site: K231) 4.22
IGF1R (lysine site: K598) (UniProt P08069) 5.67
TXN (lysine site: K96) (UniProt P10599) 2.11
SPTAN1 (lysine site: K241) (UniProt Q13813) 7.04
CDH2 (lysine site: K189) (UniProt P19022) 4.45
RER1 (lysine site: K181) (UniProt O15258) 7.46
PRDX2 (lysine site: K92) (UniProt P32119) 6.57
UniProt P62263 (lysine site: K125) 5.61
UniProt P63218 (lysine site: K12) 5.18
TLN1 (lysine site: K2361) (UniProt Q9Y490) 5.09
LAMB1 (lysine site: K1492) (UniProt P07942) 4.06
LRP1 (lysine site: K2009) (UniProt Q07954) 3.1
PTGFRN (lysine site: K752) (UniProt Q9P2B2) 3.57
IGSF3 (lysine site: K811) (UniProt O75054) 3.23
ACSL3 (lysine site: K679) (UniProt O95573) 2.71
ITGB1 (lysine site: K551) (UniProt P05556) 5.51
CLTA (lysine site: K141) (UniProt P09496) 2.25
UniProt P52803 (lysine site: K180) 6.21
